In experiment [1] the target is Cellular tumor antigen p53 (Homo sapiens) (UniProt P04637). Description: Primary qHTS for small molecule compounds that upregulate eGFP-tagged delta133p53alpha (in N-terminal) cells. (AID 2060322). Further: nearly all actives have a fitted effect of over 75% in size. Further: potency means the concentration at half of the fitted maximal effect.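 On activation: cells pre-induced with doxycycline then dosed without doxycycline; series mostly up to about 56 µM; 0% = DMSO vehicle and 100% = reference activator.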 The conditions noted are these: NCI-H358 eGFP-delta133p53alpha fluorescence, 24 h; activation: active compounds read high. Summed up: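 NCI-H358 cells pre-induced 24 h with 10 ng/ml doxycycline for eGFP-delta133p53alpha, plated dox-free and exposed 24 h at 37C to titrated compounds. Fixed, Hoechst-stained; gated GFP peak intensity by laser scanning cytometry, normalized to DMSO (0%) and 57.5 uM 5-azacytidine (100%).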
Cellular tumor antigen p53 (Homo sapiens), sequence (P04637 whole entry, looked up): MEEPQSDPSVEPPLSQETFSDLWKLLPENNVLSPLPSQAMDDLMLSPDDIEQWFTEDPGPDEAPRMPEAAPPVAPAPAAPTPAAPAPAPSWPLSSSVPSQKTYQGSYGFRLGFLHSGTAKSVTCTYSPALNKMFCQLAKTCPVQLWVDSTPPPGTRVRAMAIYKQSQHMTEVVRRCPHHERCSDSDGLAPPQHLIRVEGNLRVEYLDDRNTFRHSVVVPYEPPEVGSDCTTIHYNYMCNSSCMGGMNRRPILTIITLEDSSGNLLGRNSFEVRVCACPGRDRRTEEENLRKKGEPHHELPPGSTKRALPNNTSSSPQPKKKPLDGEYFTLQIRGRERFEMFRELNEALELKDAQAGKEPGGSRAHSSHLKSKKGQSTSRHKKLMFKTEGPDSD

The target in experiment [2] is Aldehyde dehydrogenase, mitochondrial (Homo sapiens) (UniProt P05091). Nature of the experiment: qHTS for Inhibitors of the Aldehyde Dehydrogenase Family (ALDH2) Primary screen (AID 2061308).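 Further: plate controls were vehicle for no effect and reference inhibitor for full effect; nearly all actives have a fitted effect of over 55% in size.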
Experiment [3] has as its target Retinaldehyde dehydrogenase 3 (Homo sapiens) (UniProt P47895). Description: qHTS for Inhibitors of the Aldehyde Dehydrogenase Family (ALDH1A3) Primary screen (AID 2061315).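 Further: plate controls were DMSO vehicle for no effect and reference inhibitor for full effect.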

Inconclusive results are not listed. A number with no mark means an inactive call. Calls of active or inactive are those of the source. The call rests on the fitted dose curve; in most records, active means well fitted curve in the direction sought with a large enough effect; inconclusive means small, poorly fitted or top-dose-only effect, or another doubt; inactive means no such curve, though single readings can be large; an effect the other way counts as inactive or inconclusive.

In the case of `C[C@H]1C[C@H]2[C@@H]3CCC4=CC(=O)C=C[C@]4(C)[C@@]3(F)[C@@H](O)C[C@]2(C)[C@@]1(O)C(=O)COP(=O)(O)O`, the activation in experiment [1] is 1%. Further, the Potency result in experiment [2] and in experiment [3] was “inactive” each time.
`COc1ccc(CCc2nc3cc(-c4c(C)noc4C)ccc3n2CC(C)N2CCOCC2)cc1Cl` (stereo not given): the activation in experiment [1] is 3.67%. Further, the Potency entry in experiment [2] and in experiment [3] was “inactive” in each case.
With `COc1ccc(F)cc1-c1cc(NC(=O)[C@@H]2CCCNC2)ncc1Cl`, the Potency in experiment [1] is 0.269 µM (active). In addition, the Potency entry in experiment [2] and in experiment [3] was “inactive” in each case.
For the compound `O=C(NCc1ccc(OC(F)(F)F)cc1)C1c2c(F)cccc2C(=O)N1CCc1ccccn1` (stereo not given), the activation in experiment [1] was 11.6%. The Potency entry in experiment [2] and in experiment [3] was “inactive” throughout.
For `Nc1nc(NC2CC2)cc(-c2cccc(Cl)c2Cl)n1`, the Potency in experiment [1] is 6.01 µM (active). Further, the Potency entry in experiment [2] and in experiment [3] was “inactive” in each case.
As to `C[C@]1(O)CC[C@@H]2C(C(=O)O)=CO[C@@H](O[C@@H]3O[C@H](COC(=O)/C=C/c4ccc(O)c(O)c4)[C@@H](O)[C@H](O)[C@H]3O)[C@@H]21`, the activation in experiment [1] is 0%. Moreover, the Potency entry in experiment [2] and in experiment [3] was “inactive” in each case.
As to `CC1COC(Nc2ccc3ncnc(Nc4ccc(OCc5nccs5)c(Cl)c4)c3c2)=N1` (stereo not given), the activation in experiment [1] was 13.4%. Also, the Potency result in experiment [2] and in experiment [3] was “inactive” in each case.
Turning to `COc1cc(/C=C/C(=O)O[C@@H]2O[C@H](CO)[C@@H](O)[C@H](O)[C@H]2O)ccc1O`, in experiment [1], the activation was 4.46%. For the same compound, the Potency result in experiment [2] and in experiment [3] was “inactive” in each case.
`Cc1cc(Cn2cnc3c2CC(C(=O)O)N(C(=O)C(c2ccccc2)c2ccccc2)C3)ccc1N(C)C` (stereo not given): in experiment [1], the activation was -7.64%. For the same compound, the Potency entry in experiment [2] and in experiment [3] was “inactive” throughout.
`CC(C)c1ccc2c(c1)C(=O)CC1[C@@](C)(C(=O)O)CCC[C@]21C` (stereo not given in full): the activation in experiment [1] was -2.68%. For the same compound, the Potency entry in experiment [2] and in experiment [3] was “inactive” throughout.
Turning to `C=C1C(=O)O[C@@H]2[C@H]3C(C)=CC(=O)C3=C(C)[C@@H](OC(=O)/C(C)=C\C)[C@H](O)[C@@H]12`, the Potency in experiment [1] is 16.6 µM (active). The Potency result in experiment [2] and in experiment [3] was “inactive” in each case.
In the case of `O=C1NC(=Nc2ccccc2F)S/C1=C\c1ccc(C(=O)O)cc1`, the activation in experiment [1] was 0.333%. Also, the Potency entry in experiment [2] and in experiment [3] was “inactive” throughout.
Regarding `CC(=O)O[C@H]1[C@H](O[C@H]2[C@@H]3C=CO[C@@H](O[C@@H]4O[C@H](CO)[C@@H](O)[C@H](O)[C@H]4O)[C@@H]3[C@@]3(CO)O[C@@H]23)O[C@@H](C)[C@H](OC(=O)/C=C/c2ccccc2)[C@H]1OC(=O)/C=C/c1ccccc1`, in experiment [1], the activation is -7.63%. Further, the Potency result in experiment [2] and in experiment [3] was “inactive” each time.
Turning to `COC1CC(=O)C23C(=O)NC(Cc4c[nH]c5ccccc45)C2C(C)C2(C)OC2C3/C=C/CC(C)CC1O` (stereo not given), the Potency in experiment [1] was 13.1 µM (active). Further, the Potency result in experiment [2] and in experiment [3] was “inactive” throughout.
Regarding `C[C@@H]1C(=O)O[C@H](C)[C@H]1C[C@@H](O)[C@](C)(O)[C@H]1CC[C@@]2(O)C3=CC(=O)[C@@H]4C[C@@H](O)[C@@H](O)C[C@]4(C)C3CC[C@]12C` (stereo not given in full), in experiment [1], the activation is -5.36%. In addition, the Potency entry in experiment [2] and in experiment [3] was “inactive” each time.
As to `C[C@@H]1CC2OC(=O)C3=C2C(CCC3O)[C@@]12C[C@@H](c1ccoc1)OC2=O` (stereo not given in full), in experiment [1], the activation is -8.4%. The Potency result in experiment [2] and in experiment [3] was “inactive” throughout.
On to `CC(=O)NC1C(OC2CCC3(C)C(CCC4(C)C3CC=C3C5CC(C)(C)CCC5(C(=O)O)C(O)CC34C)C2(C)C)OC(CO)C(O)C1O` (stereo not given), for which, in experiment [1], the activation was 1.53%. The Potency result in experiment [2] and in experiment [3] was “inactive” throughout.
On to `C=C(C(=O)O)C1CC2=C(C)CCCC2(C)C[C@@H]1O` (stereo not given in full), for which, in experiment [1], the activation was -16.1%. Besides, the Potency result in experiment [2] and in experiment [3] was “inactive” each time.
For `C=CC(C)(O)CC/C=C(\C)C(=O)OC1C(O)C(CO)OC(OC(=O)C23CCC(C)(C)CC2C2=CCC4C5(C)CCC(OC6OC(COC7OCC(OC(C)=O)C(O)C7OC7OC(COC(C)=O)C(O)C(O)C7OC(C)=O)C(O)C(O)C6OC6OCC(O)C(O)C6O)C(C)(C)C5CCC4(C)C2(C)C(O)C3O)C1OC1OCC(OC2OCC(O)C(OC3OCC(O)C(O)C3O)C2O)C(O)C1O` (stereo not given), the activation in experiment [1] is -12.2%. Moreover, the activity change, negative = inhibition is 11.4% [at 11.2 µM] in experiment [2] and 12.6% [at 11.2 µM] in experiment [3].
`COc1ccc(C(=O)Nc2ncc(-c3ccc(C(=O)O)cc3)s2)cc1`: the Potency in experiment [1] is 10.7 µM (active). Further, the Potency result in experiment [2] and in experiment [3] was “inactive” throughout.
On to `C=C1CC2C(C)(CCC(=O)O)C(C(C)(C)O)CCC2(C)C2(C(=O)OC)C(=O)C(C)(O)C(=O)C12C` (stereo not given), for which the activation in experiment [1] was -21.4%. Moreover, the Potency entry in experiment [2] and in experiment [3] was “inactive” in each case.
`C=C1[C@H](OC(C)=O)[C@H]2[C@@H](OC(=O)c3ccccc3)[C@@H](C)C[C@]2(O)[C@@H](OC(C)=O)[C@H](C)/C=C/C(C)(C)C(=O)[C@H](OC(C)=O)[C@H]1OC(C)=O`: the activation in experiment [1] was -3.57%. The Potency result in experiment [2] and in experiment [3] was “inactive” throughout.
As to `CC1=CC(=O)CC(C)(C)C1/C=C/C(C)OC1OC(COC2OCC(O)C(O)C2O)C(O)C(O)C1O` (stereo not given), in experiment [1], the activation is 8.93%. Besides, the Potency result in experiment [2] and in experiment [3] was “inactive” in each case.
Turning to `CC(C)C(N)C(=O)OCCOCn1cnc2c(=O)[nH]c(N)nc21` (stereo not given), in experiment [1], the activation was 8.93%. For the same compound, the Potency entry in experiment [2] and in experiment [3] was “inactive” each time.
For the compound `CC(=O)OCC(=O)O[C@@H]1[C@H]2[C@@H](OC(=O)c3ccccc3)[C@@H](C)C[C@]2(O)[C@H](OC(C)=O)C2(C)[C@H]3CC(C)(C)C(=O)[C@@H]3CC1(OC(C)=O)[C@@H]2OC(C)=O` (stereo not given in full), the activation in experiment [1] is -11.6%. Also, the Potency entry in experiment [2] and in experiment [3] was “inactive” each time.
